Reference: PubChem BioAssay AID686978 (National Center for Advancing Translational Sciences (NCATS), 2013)
In all, about 420,000 compounds went through this assay and about 64,000 (15%) were called active. Not shown: some 27% with an inconclusive outcome. Calls come from the whole dose curve; as a rule, active = well fitted inhibition curve with a large enough effect; inconclusive = small, poorly fitted or top-dose-only effect; inactive = flat fitted curve, though single readings scatter. A selection follows. A call without a number means that no potency is given here.

Experiment: qHTS for Inhibitors of human tyrosyl-DNA phosphodiesterase 1 (TDP1): qHTS in cells in absence of CPT; note: nearly all actives have a fitted effect of over 55% in size
Settings: DT40 Tdp1-/- hTDP1 cells, no CPT, ATP luminescence, 48 h; activity change, negative = growth inhibition: at 46.2 µM (top of the series)
How it was run: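 Seeded 400 DT40-hTDP1 cells/well (vehicle DMSO, no 20 nM CPT); pinned compounds; ≥48 hr at 37 °C; CellTiter-Glo luminescence as viability measure.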
Potency is the fitted concentration of half-maximal effect.

SMILES	Potency
Cc1nn2c(=O)cc(COC(=O)CNC(=O)c3ccc(F)cc3)nc2s1	inactive
CC(=O)C1=C(C)NC(=O)NC1c1ccc2c(c1)OCO2 (centres undefined)	inactive
Fc1ccccc1CCNc1nnnn1-c1ccccc1	inactive
CC1(C)NC(=O)N(CC(=O)Nc2cc(C(F)(F)F)cc(C(F)(F)F)c2)C1=O	inactive
CS(=O)(=O)N1CCC2(CC1)CN(Cc1ccccc1)C2	inactive
CCOC(=O)C1C(=O)OC2(CCCC2)C1C(=O)OCC (centres undefined)	inactive
CN1CCN(c2ccc(NC(=O)c3ccc4c(c3)[nH]c(=O)n4Cc3ccc(F)cc3)cc2)CC1	29.1 µM (active)
COc1ccc(S(=O)(=O)NCC(=O)NCc2cc(=O)n(C)c(=O)n2C)cc1F	inactive
COC(=O)Cn1c(=NC(=O)CSCC(=O)Nc2cc(C)on2)sc2ccccc21	inactive
CN1C(=O)c2ccccc2C(C(=O)NCCCN2CCCC2)C1c1c[nH]c2ccccc12 (centres undefined)	inactive
Cc1noc(C)c1S(=O)(=O)N(C)C[C@H]1OCCCC[C@@H](C)Oc2ccc(NC(=O)CCCN(C)C)cc2C(=O)N([C@H](C)CO)C[C@@H]1C	inactive
COC(=O)COc1cccc2c(=O)n(CC(=O)NCc3ccccc3)ccc12	2.06 µM (active)
O=S(=O)(NC(=S)Nc1ccccc1)c1ccc(F)cc1	inactive
COc1cc2nc(N3CCN(C(=O)[C@@H]4CCCO4)CC3)nc(N)c2cc1OC	inactive
CCCOc1cccc(C(=O)Nc2cccc(NC(=O)c3ccc(C(C)(C)C)cc3)c2)c1	29.1 µM (active)
N#CC1=C(N)OC2=C(C(=O)CCC2)C1C1CC=CCC1 (centres undefined)	inactive
COc1ccc(NC(=O)CC2SC(N3CCCCC3)=NC2=O)cc1OC (centres undefined)	inactive
O=C(c1ccc(F)cc1)n1cc(C(=S)N2CCOCC2)c2ccccc21	11.6 µM (active)
COc1ccccc1NC(=O)N1CCCC1C(=O)NCc1cccs1 (centres undefined)	inactive
O=C(NCCc1c[nH]c2ccc(Cl)cc12)c1ccc([N+](=O)[O-])cc1	inactive
c1ccc2cc(OCCN3CCCC3)ccc2c1	inactive
Clc1cc(-c2ccc(/C=N/n3cnnc3)o2)ccc1Br	inactive
CCOC(=O)c1ccccc1OC(=O)Oc1ccccc1C(=O)OCC	inactive
CC(C)NC(=O)NC(=O)CSc1nnc(-c2ccccc2F)n1N	inactive
N#Cc1ccc(OCC(=O)Nc2nc(-c3ccccn3)cs2)cc1	1.64 µM (active)
Nc1nc(C23CC4CC(CC(C4)C2)C3)cs1	inactive
Cc1cc(C)nc(S/C=C/C(=O)c2ccccc2)n1	2.59 µM (active)
C=CCn1c(SCc2nnc(-c3ccccc3)o2)nnc1C(O)c1ccccc1 (centres undefined)	inactive
O=C1CCNCCN1[C@H](CO)Cc1ccccc1	inactive
